Source: PubChem (The Scripps Research Institute Molecular Screening Center)
PAFAH1B3 FP inh: inhibitors of human PAFAH1B3; Q15102; recombinant PAFAH1B3, FP-rhodamine probe, fluorescence polarization; inhibition, % at 3.39 µM; 340,000 compounds, 0.28% hits; AID 492972;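 active = inhibition above the screen-wide average of all tested compounds plus 3 SD, cut at about 25% in these data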
Target sequence (Q15102 whole entry, looked up): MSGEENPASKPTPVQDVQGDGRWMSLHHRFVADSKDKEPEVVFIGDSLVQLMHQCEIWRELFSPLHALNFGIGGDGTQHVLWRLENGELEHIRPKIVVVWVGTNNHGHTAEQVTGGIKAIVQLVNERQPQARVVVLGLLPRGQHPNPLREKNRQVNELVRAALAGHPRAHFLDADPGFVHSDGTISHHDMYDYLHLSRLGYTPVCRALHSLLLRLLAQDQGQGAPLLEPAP
PAFAH2 FP inh: inhibitors of human PAFAH2; recombinant PAFAH2, FP-rhodamine activity probe, fluorescence polarization; Q99487; inhibition, % at 3.39 µM; 340,000 compounds, 0.99% hits; AID 492956;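 active = inhibition above the mean over all tested compounds plus 3 SD, cut at about 30% in these data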;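 note: inhibitors block probe labeling of enzyme so polarization drops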
pPAFAH FP inh: inhibitors of human plasma PAF acetylhydrolase (pPAFAH) | Q13093 | recombinant pPAFAH, FP-rhodamine probe fluorescence polarization | inhibition, % at 3.39 µM | 330,000 compounds, 1.5% hits | AID 463082;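 active = inhibition above the mean inhibition across the screen plus 3 SD, cut at about 25% in these data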;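 note: inhibitors block binding of the rhodamine activity-based probe so polarization drops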
PAFAH1B2 inh: inhibitors of human PAFAH1B2; P68402; recombinant PAFAH1B2, FP-rhodamine activity probe, fluorescence polarization; inhibition, % at 3.39 µM; 340,000 compounds, 1.2% hits; AID 492953;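 active = inhibition above the mean of all tested compounds plus 3 SD, cut at about 24% in these data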
Target sequence (P68402 whole entry, looked up): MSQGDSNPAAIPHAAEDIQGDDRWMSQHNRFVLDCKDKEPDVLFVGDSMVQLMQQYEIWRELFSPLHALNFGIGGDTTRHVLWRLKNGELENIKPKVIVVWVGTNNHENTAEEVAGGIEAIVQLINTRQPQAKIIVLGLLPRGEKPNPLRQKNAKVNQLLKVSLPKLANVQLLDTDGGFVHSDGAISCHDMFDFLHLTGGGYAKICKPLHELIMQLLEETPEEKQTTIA
Fam108B counter: Fam108B inhibition, counter-screen for RBBP9 inhibitors; 300,000 compounds, 0.33% hits; inhibition, % at 9.51 µM; recombinant Fam108B, FP-Rh probe fluorescence polarization;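 active = inhibition above the screen mean inhibition plus 3 SD, computed separately per campaign, cut at about 18% in these data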;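 note: inhibitors lower polarization as less probe binds the enzyme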
PME-1 primary: blocks human protein phosphatase methylesterase 1. Q9Y570. recombinant PME-1, FP-Rh probe fluorescence polarization. inhibition, % at 5.9 µM. 320,000 compounds, 0.53% hits;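 active = inhibition above the campaign mean of all compounds plus 3 SD, cut at about 26% in these data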;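 note: competitive labeling of PME-1 active site by serine hydrolase directed probe; inhibitors block probe labeling so polarization falls and inhibition rises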
Each line names hits and unclear results; the compound was inactive in the other large screens. An excerpt weighted towards active compounds, which were near 2.8% of everything screened.

CN1C(=O)/C(=C\c2ccccc2OCc2ccccc2)SC1=S	none
O=C(NNC(=O)c1ccc2ccccc2c1O)Nc1ccc(F)cc1	none
CC(=O)Cc1nsc(NC(=O)c2ccc(COc3ccccc3)o2)n1	pPAFAH FP inh 27
N#Cc1cc(N2CCCCC2)c([N+](=O)[O-])cc1C#N	none
O=C(O)c1[nH]c2ccc(Br)cc2c1CCN1C(=O)c2cccc([N+](=O)[O-])c2C1=O	PAFAH1B2 inh 53
COC(=O)c1ccc(C(=O)N2CCCC(Nc3ccc(C(C)C)cc3)C2)nc1 (stereo not drawn)	PAFAH1B2 inh 24.7
C[C@]12CCC[C@H](O1)c1c(cc3c(c1O)C(=O)c1c(O)cc(O)cc1C3=O)O2	PAFAH2 FP inh 30, pPAFAH FP inh 27
O=C(c1cncc(Br)c1)N1CCN(S(=O)(=O)c2ccc(Cl)cc2)CC1	PAFAH1B2 inh 25
Cc1ccc(Cl)cc1N(C)C(=O)Cn1ncc2c([nH]c3ccccc32)c1=O	none
Cc1[nH]c2ccccc2c1SCc1nnc(SCc2ccccc2)n1C	none
O=[N+]([O-])c1cc2no[n+]([O-])c2cc1N1CCCCC1	PAFAH1B3 FP inh 86, PAFAH2 FP inh 74, PAFAH1B2 inh 70 (no result: pPAFAH FP inh, Fam108B counter, PME-1 primary)
COc1cc([N+](=O)[O-])ccc1NC(=O)COC(=O)C=C(C)C	none
O=C(C[C@H]1C/C=C\CC[C@@H](Cc2ccc(F)cc2)C(=O)OC[C@H]2CCCN2C1=O)N[C@@H](CO)Cc1ccccc1	none (no result: Fam108B counter, PME-1 primary)
NNC(=O)c1ccc(N2CCCCCC2)c([N+](=O)[O-])c1	none
O=C(COC(=O)c1ccc(CNS(=O)(=O)c2ccc(F)c(Cl)c2)cc1)NC1CCCCCCC1	none
Cc1cc(NS(=O)(=O)c2ccc(Nc3nc(-c4sc(NC(=O)c5ccccc5)nc4C)cs3)cc2)no1	pPAFAH FP inh 69, PME-1 primary 81 (no result: PAFAH1B3 FP inh, PAFAH2 FP inh, PAFAH1B2 inh)
CC(NC(=O)c1cc(S(=O)(=O)N2CCCC2)cn1C)c1ccccc1 (stereo not drawn)	none
C[C@@H]1O[C@@H](O[C@H]2[C@H](O)[C@@H](O)[C@H](Oc3c(-c4ccc(O)cc4)oc4cc(O)cc(O)c4c3=O)O[C@@H]2CO)[C@H](O)[C@H](O)[C@H]1O	none (no result: Fam108B counter, PME-1 primary)
Brc1ccc(CNc2ccc3ncccc3c2)cc1	PAFAH1B2 inh 51 (no result: pPAFAH FP inh, Fam108B counter, PME-1 primary)
CC(=O)Nc1ccc(NCc2cccs2)cc1	none
Cc1noc(NS(=O)(=O)c2ccc(NC(=O)Nc3ccc(Cl)c(Cl)c3)cc2)c1C	pPAFAH FP inh 25, PME-1 primary 51
CCOc1ccc(/C=C/C2=Cc3c(sc(NC(=O)CSc4n[nH]c(N)n4)c3C#N)C(C)(C)C2)cc1	none
Cc1ccc(CNC(=O)CCn2cc(-c3ccc(F)cc3)nc2-c2ccncc2)cc1	PAFAH1B2 inh 29.4
COc1ccc(S(=O)(=O)N2CCCCCC2)cc1	none
O=C(COC(=O)c1cccc([N+](=O)[O-])c1)NC1CCCC1	none
CC(=O)N1CCN(c2ccc(NCc3ccco3)cc2)CC1	none (no result: Fam108B counter)
COc1ccc(-c2noc(CCC(=O)N3CCN(c4cccc(Cl)c4)CC3)n2)cc1	none (no result: Fam108B counter, PME-1 primary)
Nc1cc(C(=O)O)ccc1Nc1ccccc1	pPAFAH FP inh 27
Cc1ccc(C(C[N+](=O)[O-])c2c(-c3ccccc3O)[nH][nH]c2=O)cc1 (stereo not drawn)	PAFAH1B2 inh 25.2
CCCn1cnc2cc(NCc3ccc(Br)cc3)ccc21	PAFAH1B2 inh 37
O=C(COC(=O)c1cccnc1)NC1CCCc2ccccc21 (stereo not drawn)	none (no result: pPAFAH FP inh, Fam108B counter, PME-1 primary)
COc1cc(/C=N/N2CCN(c3ccc(Cl)cc3)CC2)cc(OC)c1OC(C)=O	PAFAH1B2 inh 25.4
O=C(O)C/C(=C\c1ccc(N2CCOCC2)c([N+](=O)[O-])c1)c1nc2ccccc2s1	pPAFAH FP inh 26.0
O=C(NCC1CCCO1)c1onc(CSc2ccc(Cl)cc2)c1C(=O)O (stereo not drawn)	PAFAH1B2 inh 25
CCCCn1c(N)c(C(=S)NC(=O)CC(C)(C)C)c(=O)n(C)c1=O	PAFAH1B2 inh 27.1
Cc1cc(NC(=O)COC(=O)c2cnccn2)ccc1Br	none (no result: Fam108B counter, PME-1 primary)
COC/C=C/C1=CC2=CC(=O)C(C)(OC(=O)c3cnc4ccccc4n3)C(=O)C2=CN1c1ccc(OC)cc1 (stereo not drawn)	none
COc1ccccc1OCC(=O)NNC(=O)Nc1ccccc1	none
COCC(CN1CCN(C2=NS(=O)(=O)c3ccccc32)CC1)OC(=O)c1ccccc1 (stereo not drawn)	none
CC(NC(=O)COC(=O)c1cc(NS(=O)(=O)c2ccc(Cl)c([N+](=O)[O-])c2)ccc1O)C1CC2CCC1C2 (stereo not drawn)	pPAFAH FP inh 28
CNNC(=S)Nc1cccc(C(F)(F)F)c1	none (no result: PAFAH1B3 FP inh, PAFAH2 FP inh, PAFAH1B2 inh)
CC1(C)CC(=O)C2=C(C1)NC1=C(C(=O)c3ccccc31)C2c1ccc(O)cc1 (stereo not drawn)	none
Cc1ccc2c(C)c(C)c(=O)n(C)c2c1	none (no result: pPAFAH FP inh, Fam108B counter, PME-1 primary)
O=C(N/N=C/c1ccc(O)cc1O)c1ccc(NC(=O)C2CCCCC2)cc1	PAFAH1B3 FP inh 37, PAFAH1B2 inh 33
NC(=O)c1cc(N)ccc1N1CCCC1	none
CC(NC(=O)c1cccc(S(=O)(=O)N2CCCCCC2)c1)c1ccccc1 (stereo not drawn)	PAFAH1B2 inh 25 (no result: Fam108B counter)
Cc1ccc(N2CSC3=C(C#N)C(c4cccs4)CC(=O)N3C2)cc1 (stereo not drawn)	pPAFAH FP inh 25
COc1cc(/C=N/N(C)S(=O)(=O)c2ccc(C)cc2)cc([N+](=O)[O-])c1O	PAFAH1B2 inh 36
O=C(NNC(=S)Nc1cccc(C(F)(F)F)c1)c1ccc(Cl)cc1Cl	pPAFAH FP inh 25
O=C(COc1ccccc1Cl)Nc1ccc(N2CCCC2)cc1	pPAFAH FP inh 58
O=C1NC(=NCc2ccccc2)S/C1=C/c1ccc(O)cc1	pPAFAH FP inh 29
COc1ccccc1CNC(=O)COC(=O)CCN=C1NS(=O)(=O)c2ccccc21	none
CCCN1CCC(NC(=O)Nc2ccc(Br)cc2)CC1	none
Cc1nc2ccccc2c2c1C(=O)NC2=O	none (no result: PAFAH1B3 FP inh, PAFAH2 FP inh, PAFAH1B2 inh)
Cc1cc(C(=O)COC(=O)c2ccc[nH]c2=O)c(C)n1-c1ccccc1F	none
CN(CCC#N)C(=O)COC(=O)C1c2ccccc2Oc2ccccc21	none
CCCn1c(SCC(=O)NC2CCCCC2)nnc1-c1ccco1	none
Cc1ccc(C(=O)NNc2cc(N3CCCC3)nc(N3CCCC3)n2)cc1	pPAFAH FP inh 32 (no result: PAFAH1B3 FP inh, PAFAH2 FP inh, PAFAH1B2 inh)
O=C(CC1OC(=O)c2ccccc21)Nc1cc(Cl)ccc1N1CCOCC1 (stereo not drawn)	none (no result: Fam108B counter, PME-1 primary)
O=C(NNc1c2ccccc2nc2ccccc12)c1ccc(O)cc1	PME-1 primary 49
